This note sets out measurements from PubChem BioAssay AID651789 (National Center for Advancing Translational Sciences (NCATS), 2012).

Records with an inconclusive call do not appear. Entries that show only a call come without a potency. Active and inactive are the calls of the source. Calls follow the shape of the dose curve; as a rule, active = well fitted inhibition curve with a large enough effect; inconclusive = small, poorly fitted or top-dose-only effect; inactive = no such curve, though single readings can be large or run the other way.
Potency is read from the fitted curve at half-maximal effect.

This experiment can be described thus: Acumen qHTS Assay for Inhibitors of the mTORC1 Signaling Pathway in WT MEF Cells: Hit Validation. Also: nearly all actives have a fitted effect of over 60% in size. The settings on record: Acumen imaging; series mostly up to 37.3 µM. Summed up: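 Read-out is immunofluorescent phospho-rpS6 (Ser235/236) normalised to PI-stained cell number, reported as % active cells using a 7.5 nM rapamycin threshold. Cells: WT or Tsc2-/-, p53-/- MEFs, compound-exposed 24 h at 37C; PI count also tracks viability.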
(In general: Quantitative high-throughput screening tests each substance at several concentrations.)
For `Cc1ccc(CN(Cc2ccco2)C(=O)c2cccc(C)c2)cc1`, the Potency entry is “inactive”. Regarding `CCOc1ccc(Nc2nc(-c3cccc(Cl)c3)c3c(n2)-c2ccccc2OC3)cc1`, the Potency result was “inactive”.

Consider `COc1ccc(CCNC(=O)C(C)n2nc(C)c3sc4ccccc4c3c2=O)c(OC)c1` (stereo not given), for which the Potency entry is “inactive”. With `COc1ccc2c(CNCCc3cccs3)c(C(=O)O)n(Cc3ccc(F)cc3Cl)c2c1` the entry was “inactive”; with `COc1ccc(C(=O)N2CCN(C(=O)COc3ccc(Br)cc3)CC2)cc1OC`, “inactive”; with `COc1ccccc1C(=O)Nc1ccc2nc(N3CCC(C)CC3)cc(C)c2c1`, “inactive”. Turning to `COc1ccc(OCc2nc3c4c(-c5ccccc5)c(-c5ccccc5)oc4ncn3n2)cc1`, the Potency entry is “inactive”. With `CCN(C(=O)C(NS(=O)(=O)c1ccc(Br)s1)c1ccccc1)c1ccc(C)c(C)c1` (stereo not given), the Potency entry was “inactive”. With `Nc1c(C(=O)NCc2ccccc2)nnn1Cc1cccc(Br)c1`, the Potency is 13.1 µM (active). Take `CCN1CCC(N(Cc2ccc(F)cc2)C(=O)Nc2ccc(C)c(F)c2)CC1`: the Potency entry was “inactive”. On to `CCOc1ccc(NC(=O)CN2C(=O)C(c3ccc(Cl)cc3)=NC2(C)C)cc1`, for which the Potency entry is “inactive”. Take `Cc1c(C(=O)OCCOc2ccccc2)[nH]c2c1C(=O)CC(c1ccccc1)C2` (stereo not given): the Potency was 0.0656 µM (active). Turning to `Cc1ccc(NC(=O)c2ccc(CN3CCN(C)CC3)cc2)cc1Nc1nccc(-c2cccnc2)n1`, the Potency entry is “inactive”.

Consider `CCc1ccc(NC(=O)Cn2c(=O)n(-c3ccc(OC)cc3)c(=O)c3ccc(C(=O)NCc4ccc(C)cc4)cc32)cc1`, for which the Potency was 10.4 µM (active).

As for `COc1cc(C(=O)N(CCCN(C)C)c2nc3c(OC)cccc3s2)cc(OC)c1OC`, the Potency result is “inactive”.
